Screening data from PubChem BioAssay.
In the library only some 9% were active in any assay of this set; here they are far more common.
HttQ103 aggreg – inhibitors of mutant huntingtin aggregate formation in PC12 cells; PC12 HttQ103-GFP aggregates, Acumen cytometry, 40 h; Potency, µM (doses to about 46.1 µM), without a hit: at the top dose activity change, negative = inhibition, hits mostly inhibitors; actives 1.1% (n = 220,000); AID 1688; further: on the % scale 0 is the no-effect control and ±100 the full control effect; nearly all actives have a fitted effect of over 60% in size
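Inducible Q103 Huntingtin exon 1–GFP PC12 line, 1500 cells/well in phenol red free DMEM with 5% equine and 5% calf serum. Tebufenozide 100 nM induced expression; compounds titrated; aggregates quantified by cytometry.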
HPGD inh – HPGD (human) dehydrogenase inhibition; P15428; actives 4.3% (n = 150,000); Potency, µM, for inactives: top-dose activity change, negative = inhibition, most hits filed as inhibitors; purified HPGD, NADH fluorescence kinetic, PGE2 substrate; active means well fitted inhibition curve with a large enough effect, not every such curve was filed as active; inconclusive means small, poorly fitted or top-dose-only effect, or another doubt; inactive means no such curve, though single readings can be large or run the other way; further: on the % scale 0 is the no-effect control and ±100 the full control effect
Target sequence (P15428 whole entry, looked up): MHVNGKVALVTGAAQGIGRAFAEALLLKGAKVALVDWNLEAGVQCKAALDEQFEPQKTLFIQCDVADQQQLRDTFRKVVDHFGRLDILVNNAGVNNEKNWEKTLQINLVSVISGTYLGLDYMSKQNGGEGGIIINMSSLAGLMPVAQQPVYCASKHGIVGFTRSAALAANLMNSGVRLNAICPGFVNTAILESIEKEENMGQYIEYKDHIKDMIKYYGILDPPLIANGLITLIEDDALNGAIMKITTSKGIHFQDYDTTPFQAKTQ
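NADH formation kinetics: reaction with 30 uM PGE2 and 1 mM NAD+ (final), 20 nM enzyme, Tris-HCl pH 8 with Tween 20, after 15 min compound preincubation at room temperature. Fluorescence change, last versus first of five reads.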
HTT ATP protect – cytoprotection in Huntington HTT-Q103 PC12 cell model | PC12 HTT-Q103 induced, cytoprotection, ATP luminescence, 40 h | Potency, µM (doses to about 56.4 µM), inactives show cytoprotection (ATP increase), actives largely listed as activators | actives 0.14% (n = 230,000) | AID 1471; further: % of control where 0% means no effect; nearly all actives have a fitted effect of over 45% in size
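PC12 cells stably carrying ecdysone-inducible Htt exon 1 (Q103)–GFP were induced with 100 nM tebufenozide (final) alongside library compounds in a dose series. Cytoprotection was scored as retained ATP by ATPlite luminescence.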
ALDH1A1 inh – inhibitors of human aldehyde dehydrogenase 1A1 | Potency, µM (top dose mostly 75.3 µM), without a hit: at the highest dose activity, negative = inhibition, usual class: inhibitors | actives 7.3% (n = 220,000) | Purified ALDH1A1, NADH fluorescence, propionaldehyde substrate | AID 1030 | P00352; active means well fitted inhibition curve with a large enough effect, not every such curve was filed as active; inconclusive means small, poorly fitted or top-dose-only effect, or another doubt; inactive means no such curve, though single readings can be large or run the other way;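 further: plate controls were no enzyme wells and a reference inhibitor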
Target sequence (P00352 whole entry, looked up): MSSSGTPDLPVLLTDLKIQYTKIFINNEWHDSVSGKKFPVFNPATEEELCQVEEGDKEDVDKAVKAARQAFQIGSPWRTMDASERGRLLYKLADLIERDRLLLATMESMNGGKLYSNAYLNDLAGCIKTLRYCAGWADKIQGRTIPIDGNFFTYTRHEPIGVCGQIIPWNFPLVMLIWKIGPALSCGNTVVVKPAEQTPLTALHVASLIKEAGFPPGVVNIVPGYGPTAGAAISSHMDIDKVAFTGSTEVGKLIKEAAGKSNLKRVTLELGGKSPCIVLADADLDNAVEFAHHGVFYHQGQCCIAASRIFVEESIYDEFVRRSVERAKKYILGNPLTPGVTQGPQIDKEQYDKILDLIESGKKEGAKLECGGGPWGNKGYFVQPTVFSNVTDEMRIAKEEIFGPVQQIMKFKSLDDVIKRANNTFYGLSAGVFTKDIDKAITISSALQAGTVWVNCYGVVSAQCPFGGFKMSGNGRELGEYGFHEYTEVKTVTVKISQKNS
Luc counter – Kinase-Glo luciferase inhibition (counter-screen); Kinase-Glo luciferase, ATP luminescence, 8 min; AID 1379; Potency, µM (doses to about 38.3 µM), without a hit: at the highest dose activity change, negative = inhibition, usual class: inhibitors; actives 0.28% (n = 200,000); further: on the % scale 0 is the no-effect control and ±100 the full control effect; nearly all actives have a fitted effect of over 60% in size
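Light output from Kinase-Glo luciferase with luciferin and 10 uM ATP in 50 mM imidazole pH 7.2, KCl, MgCl2, Tween 20, BSA; compound pin-delivered, 8-min ambient incubation, then luminescence read.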
LMNA splice mod – LMNA splicing modulation. actives 0.01% (n = 200,000). HeLa LMNA splicing GFP/RFP minigene ratio, 48 h. Potency, µM (titrated, usually from 46.1 µM), for inactives: top-dose ratio change, negative = inhibition, hits mostly inhibitors; active means well fitted inhibition curve with a large enough effect in the signal ratio, with a control signal flat, not every such curve was filed as active; inconclusive means small, poorly fitted or top-dose-only effect, or effect the other way, or a change in a side signal; the % refers to the signal ratio; further: on the % scale 0 is the no-effect control and ±100 the full control effect
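Read-out is the ratio of GFP to DsRed2 object intensity, acquired by 488 nm laser-scanning cytometry on HeLa lamin A-EGFP minigene reporter cells. Compound incubation 48 hrs at 37 °C in Opti-MEM with 2% FBS; DMSO 0.5% final.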
An asterisk follows results filed as active; ? = inconclusive; . = not tested or not shown; [ ] = remark or other dose. Unless noted, the call rests on the fitted dose curve; in most records, active means well fitted curve in the direction sought with a large enough effect; inconclusive means small, poorly fitted or top-dose-only effect, or another doubt; inactive means no such curve, though single readings can be large; an effect the other way counts as inactive or inconclusive. Potency means the concentration at half of the fitted maximal effect.

SMILES	HttQ103 aggreg	HPGD inh	HTT ATP protect	ALDH1A1 inh	Luc counter	LMNA splice mod
O=C1c2cccc3c(N4CCCCC4)ccc(c23)C(=O)N1c1ccccn1	?	-11.5%	-54.9%	?	-1.1%	22.0%
Cc1ccc(-c2nc(-c3ccccn3)no2)cc1	-3.6%	-19.3%	-100.9%	2.8%	3.16µM*	-2.6%
CCCc1[nH]nc2c1C(c1ccc(OCCN3CCOCC3)c(OC)c1)C(C#N)=C(N)O2 (stereo not given)	11.1%	-14.1%	-16.4%	1.4%	-4.2%	16.2%
Cc1sccc1C1C(C#N)=C(N)SC(N)=C1C#N	13.0%	-15.6%	5.0%[1.9 µM]	10µM*	-1.6%	12.3%
COC(=O)c1cccc(NC(=O)CSc2nc(O)c(-c3ccccc3)c(=O)[nH]2)c1	17.6%	.	-38.0%	-3.4%	1.6%	6.7%[46 µM]
CC1CC(C)CN(S(=O)(=O)c2ccc(NC(=S)NC(=O)c3ccccc3)cc2)C1 (stereo not given)	-20.2%	-26.7%	18.5%[10 µM]	-3.9%	-1.0%	3.9%
CCCOc1ccc(Cn2cnc3ccccc32)cc1	25.1µM*	-8.1%	-8.7%	-0.5%	0.9%	?
CCOC(=O)c1ccc(S(=O)(=O)Nc2nc3cc(S(=O)(=O)NC4=NCCCCC4)ccc3s2)cc1	-19.5%	.	17.8µM*	25.1µM*	0.2%	-25.4%[46 µM]
COc1ccc(C2NC(=O)NC(C)=C2C(=O)Nc2cccc(C)c2C)cc1 (stereo not given)	-7.4%	4.0%	-9.7%	2.82µM*	3.5%	-4.5%
CC(C)Cn1c(N)c(C(=O)COC(=O)c2ccccc2F)c(=O)n(C)c1=O	4.4%	.	10.7%[10 µM]	-15.5%	3.7%	?
Cc1cc(C)c2c(NC(=O)CCl)nn(C)c2n1	?	.	-39.7%[10 µM]	?	-1.6%	22.4%[46 µM]
O=C(/C=C/Nc1ccc(Br)cc1F)c1ccccc1	3.6%	-7.4%	.	?	10µM*	?
S=c1nc(C23CC4CC(CC(C4)C2)C3)[nH][nH]1	-2.5%[9.22 µM]	.	20.4%[10 µM]	.	.	.
CCN(CC)S(=O)(=O)c1ccc(N2CCCC2)c(NC(=O)C2CCCCC2)c1	9.7%[9.22 µM]	.	-10.5%[10 µM]	.	.	.
N#Cc1cn(-c2ccccc2)nc1-c1ccco1	-20.1%	-12.5%	10.1%	28.2µM*	-1.3%	-1.1%
CCCOc1ccc(C(=O)NC(=S)NCc2cccnc2)cc1	-29.5%	-15.1%	.	?	1.4%	?
N#CC(c1ccc(O)cc1)N1CCOCC1 (stereo not given)	14.3%	-6.4%	1.7%[1.9 µM]	7.94µM*	-3.7%	0.0%
Cc1ccc(C(=O)Nc2ncc3c(Cl)cccc3n2)cc1	5.5%	-3.8%	-16.2%	-6.8%	11.2µM*	0.1%
Cc1cccc(N=Cc2[nH]c3ccc(Br)c(Cl)c3c2O)c1	-8.6%	14.1µM*	22.2%[10 µM]	4.47µM*	-3.9%	4.5%
CCOC(=O)c1c(C)c(C(=O)NCC2CCCO2)c(C)n1CC (stereo not given)	5.4%	22.4µM*	9.5%[1.9 µM]	?	-1.7%	20.4%
CC(C)(C)C(=O)NC(NC(=O)C(C)(C)C)c1ccc([N+](=O)[O-])cc1	7.6%	-7.7%	.	5.9%	1.1%	10.3%
COc1ccc(CCNC(=O)CC2SC(=NCCc3ccccc3)NC2=O)cc1OC (stereo not given)	15.4%	-1.0%	-5.7%[10 µM]	14.1µM*	3.7%	4.9%
COC(=O)c1sccc1S(=O)(=O)N(CC(=O)NCc1ccc(C)cc1)c1ccc(Cl)cc1	.	.	.	.	.	-18.3%[46 µM]
N/C(=N\OC(=O)c1ccc(Cl)cc1Cl)c1ccccn1	1.4%[9.22 µM]	.	-78.5%[10 µM]	-1.9%	11.2µM*	8.0%[46 µM]
Cc1c(Cl)cccc1NS(=O)(=O)c1ccc2c(c1)C1C=CCC1C(c1ccc(C(=O)O)cc1)N2 (stereo not given)	-11.0%[9.22 µM]	.	7.6%[10 µM]	12.6µM*	.	.
SMILES	HttQ103 aggreg	HPGD inh	HTT ATP protect	ALDH1A1 inh	Luc counter	LMNA splice mod
COc1cc(O)c(C(CCN2CCN(c3ccccc3)CC2)c2ccc3c(c2)OCO3)c(OC)c1 (stereo not given)	7.0%[9.22 µM]	.	-5.1%[10 µM]	.	.	.
Cc1[nH]n(-c2ccccc2)c(=O)c1/C=N/N1C(=O)c2ccc3c4c(ccc(c24)C1=O)CC3	?	-17.0%	-2.4%[10 µM]	-0.6%	1.1%	?
c1ccc(-c2nnc(-c3ccccc3)nn2)cc1	21.4%[9.22 µM]	.	-15.4%[10 µM]	.	.	.
O=C(/C=C/c1cc2c(cc1Br)OCO2)NCc1ccc(F)cc1	-6.0%	-7.0%	-7.6%[10 µM]	2.0%	2.0%	-1.5%
Cc1[nH]nc2c1C(c1ccsc1C)C(C#N)=C(N)O2 (stereo not given)	4.5%[9.22 µM]	-9.3%	-0.6%	-8.4%	6.9%	-6.3%
O=C(Nc1ccc(OC(F)F)c(Cl)c1)Nc1ccc2c(c1)OCO2	11.2µM*	-6.8%	-1.8%[10 µM]	-0.4%	-0.5%	?
Cc1oc(-c2ccc3c(c2)OCCO3)cc1C(=O)NC(CCC(=O)O)C(=O)O (stereo not given)	-2.7%	14.1µM*	1.6%	7.94µM*	-1.8%	7.9%
COc1ccccc1C(=O)C1CCCN(C(=O)c2cccnc2SC)C1 (stereo not given)	12.3%[9.22 µM]	.	9.4%[10 µM]	?	-1.5%	-16.2%[46 µM]
CCOC(=O)c1cccc(NC(=O)c2ccc3nc(C(C)C)oc3c2)c1	.	.	.	.	.	3.1%[46 µM]
CC(C)(C)Sc1ccc(/C=N/O)cc1[N+](=O)[O-]	-7.9%[9.22 µM]	.	-12.8%	22.4µM*	4.8%	-3.9%[46 µM]
COc1cc(/C=N/NC(=O)c2ccc(F)cc2)ccc1OC(=O)c1ccco1	2.6%	-13.6%	.	4.0%	-3.1%	4.6%
COc1ccc(N2CC(C)(C)C2=O)cc1	-7.6%	.	-2.3%	4.0%	-3.0%	0.5%[46 µM]
Cc1cc(=O)[nH]c(N=N/C(=N/Nc2ccccc2C)c2ccccc2)n1	?	-19.5%	-47.8%	?	?	-3.6%
Cc1ccc(SCn2nnc3ccccc3c2=O)c(C)c1	-4.9%	.	-34.1%	0.2%	1.2%	-9.6%[46 µM]
Cc1nn(-c2ccccc2)c(C)c1C(=O)OCC(=O)NC12CC3CC(CC(C3)C1)C2	?	-18.2%	-52.1%	8.91µM*	-5.6%	-3.6%
COc1ccc(CNC(=O)C2CCC(CNS(=O)(=O)c3cccc4nsnc34)CC2)cc1 (stereo not given)	0.0%	-3.0%	-32.2%	?	-3.8%	3.3%
O=C(Nc1ccc(N2CCCC2)c(Cl)c1)c1ccc(Br)o1	?	-29.7%	-22.7%[10 µM]	18.9µM*	-7.1%	-5.8%
CC1CCN(C(c2ccc(N(C)C)cc2)c2nnnn2Cc2ccccc2)CC1 (stereo not given)	-1.4%	-11.9%	-12.1%	8.91µM*	2.5%	10.3%
O=C(O)C1Nc2c(C(=O)N3CCOCC3)cccc2C2C=CCC12 (stereo not given)	1.5%	25.1µM*	-7.0%	?	-11.0%	2.6%
NC(=O)[C@@H]1CCCNc2c(I)cc([N+](=O)[O-])cc2C(=O)N[C@@H](CO)C(=O)N[C@@H](Cc2ccc(O)cc2)C(=O)N1	4.8%	-6.2%	.	-3.3%	-1.3%	-4.2%
CCOCc1c(C(=O)NC2=Nc3ccccc3NC(CC)=C2C(=O)OCC)oc2ccccc12	?	.	-6.0%[10 µM]	?	0.9%	?
NNC(=O)c1ccc(COc2ccc3c(c2)CCC3)cc1	-31.4%	-16.7%	-2.9%[10 µM]	7.94µM*	-1.9%	-9.6%
COc1cccc(NC2=C(C#N)C(=O)NC(c3cccc(OC)c3O)S2)c1 (stereo not given)	11.7%[9.22 µM]	.	-14.9%[10 µM]	?	.	14.6%[46 µM]
